According to the supplement of paper PMC3545927:
Some of the results follow. How many sequences the whole screen found active is unknown.

Biological target: furin, P09958
Assay: furin cleavage Z-score vs untreated control; higher = more cleavage, active = 3.5 or more, inactive = 1 or less, 8 variable residues between constant flanks
Method in brief: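 Purified furin cleaved 8-mer peptides that were fused to a cDNA oligonucleotide and held on magnetic beads by their N-terminus. Each 0.01 ml reaction used a 1:10 enzyme:substrate ratio in 50 mM HEPES pH 7.5 with CaCl2 and NaCl and ran 7.5, 15 or 30 min. Released DNA was adapter-tagged by PCR and sequenced, and read counts gave abundance. The cleavage Z-score came from log counts against furin-free reactions, lowess-adjusted and scaled by median absolute deviation.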

Chain of furin, P09958 (P09958 whole entry): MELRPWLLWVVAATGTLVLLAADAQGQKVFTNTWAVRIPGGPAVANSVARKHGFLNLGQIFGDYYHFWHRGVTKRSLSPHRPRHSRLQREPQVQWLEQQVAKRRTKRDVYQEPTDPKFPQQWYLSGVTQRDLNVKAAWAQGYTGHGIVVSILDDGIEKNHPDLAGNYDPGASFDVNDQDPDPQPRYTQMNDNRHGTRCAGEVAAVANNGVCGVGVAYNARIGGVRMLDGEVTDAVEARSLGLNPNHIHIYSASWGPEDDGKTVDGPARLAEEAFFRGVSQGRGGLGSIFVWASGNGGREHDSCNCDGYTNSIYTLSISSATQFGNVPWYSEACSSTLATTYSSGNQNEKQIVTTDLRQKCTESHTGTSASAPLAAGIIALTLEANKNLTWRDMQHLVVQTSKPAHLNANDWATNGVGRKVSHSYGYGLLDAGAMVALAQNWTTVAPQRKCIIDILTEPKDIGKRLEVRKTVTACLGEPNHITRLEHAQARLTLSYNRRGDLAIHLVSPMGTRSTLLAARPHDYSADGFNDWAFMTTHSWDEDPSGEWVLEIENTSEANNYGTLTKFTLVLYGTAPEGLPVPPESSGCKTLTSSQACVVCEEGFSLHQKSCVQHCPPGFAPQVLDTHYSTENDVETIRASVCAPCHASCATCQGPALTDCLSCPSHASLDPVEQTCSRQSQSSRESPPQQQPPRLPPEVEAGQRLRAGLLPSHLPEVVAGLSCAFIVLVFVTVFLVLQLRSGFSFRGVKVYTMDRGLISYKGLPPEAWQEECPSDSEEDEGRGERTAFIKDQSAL

Sequence | furin cleavage Z-score (7.5 min) | furin cleavage Z-score (15 min) | furin cleavage Z-score (30 min)
CAMGECSQHLAGNASASA [HC1696] | 2.31 | 0.612 (inactive) | 1.45
CAVVCCGMSYAGNASASA [HC102] | -1.2 (inactive) | -0.443 (inactive) | -0.831 (inactive)
CAGACYSIEPAGNASASA [HC1595] | -0.464 (inactive) | -0.533 (inactive) | -1.27 (inactive)
CADVMEECSQAGNASASA [HC1810] | 0.0621 (inactive) | 0.463 (inactive) | -0.158 (inactive)
CAEVVTSDWVAGNASASA [HC2211] | -1.36 (inactive) | -1.03 (inactive) | -1.22 (inactive)
CAFLLALLSCAGNASASA [HC249] | -0.759 (inactive) | -1.73 (inactive) | -0.995 (inactive)
CAHAVGIFRAAGNASASA [HC748] | -0.783 (inactive) | -0.538 (inactive) | 0.453 (inactive)
CAHANRTGRAAGNASASA [FS-130] | 3.34 | 5.9 (active) | 5.93 (active)
CAVVCCSPSYAGNASASA [HC2059] | 0.343 (inactive) | 0.71 (inactive) | -0.572 (inactive)
CANTNGSWHLAGNASASA [HC368] | -0.455 (inactive) | 0.77 (inactive) | -0.519 (inactive)
CARRQPIPKAAGNASASA [HC191] | -0.467 (inactive) | -0.696 (inactive) | -2.34 (inactive)
CARKARWLRAAGNASASA [FS-2262] | 8.22 (active) | 9.39 (active) | 8.11 (active)
CAEDAASLRAAGNASASA [HC1536] | 1.18 | 0.0869 (inactive) | 0.0662 (inactive)
CARRKRYAEHAGNASASA [FS-3056] | 8.67 (active) | 11.2 (active) | 9.71 (active)
CARKARYAIQAGNASASA [FS-1901] | 1.15 | 3.07 | 5.59 (active)
CARDPRAAIQAGNASASA [FS-2905] | -0.00694 (inactive) | -0.144 (inactive) | 0.0435 (inactive)
CARRGRPGLKAGNASASA [FS-2066] | -0.499 (inactive) | -1.08 (inactive) | -0.201 (inactive)
CARRGRAGSDAGNASASA [FS-2065] | -0.603 (inactive) | -0.507 (inactive) | -0.432 (inactive)
CARRGRAARHAGNASASA [FS-1609] | 7.16 (active) | 6.27 (active) | 7.79 (active)
CAVVCCSMSAAGNASASA [HC2083] | 0.0703 (inactive) | -1.17 (inactive) | -0.85 (inactive)
CAGGWVAAQLAGNASASA [HC1067] | -0.864 (inactive) | -1.6 (inactive) | 0.105 (inactive)
CAVVVATDALAGNASASA [HC877] | -0.345 (inactive) | -0.967 (inactive) | -0.904 (inactive)
CARRKRKKKHAGNASASA [FS-1777] | -0.226 (inactive) | 0.662 (inactive) | 2.03
CARRKRYAIQAGNASASA [FU8] | 8.03 (active) | 11.3 (active) | 11.2 (active)
CARVQRMAEHAGNASASA [FS-2841] | 2.56 | 3.98 (active) | 4.15 (active)
CARCRKSCEHAGNASASA [FS-1997] | -0.455 (inactive) | -0.923 (inactive) | 0.798 (inactive)
CARRKRYAIQAGNASASA [FS-3205] | 8.13 (active) | 11.7 (active) | 10.8 (active)
CARRKRCMRHAGNASASA [FS-2295] | 6.23 (active) | 8.55 (active) | 6.72 (active)
CAREIRSEEPAGNASASA [FS-2005] | 0.429 (inactive) | -0.412 (inactive) | -0.762 (inactive)
CARRKRKVLHAGNASASA [FS-2515] | 1.78 | 1.49 | 4.34 (active)
